# Assay results taken from PubChem BioAssay (Tox21).
# Several values for one entry are separate records, joined by “and”; a condition that tells them apart may be missing. Equal values may be shown once. Values without a mark were called inactive. A call without a number means that no potency is given here. More than one record can exist for a structure, and the calls need not agree. Activity calls are given as the source filed them. Calls come from the whole dose curve.
# Target: Estrogen receptor (Homo sapiens) (UniProt P03372)
# Sequence (P03372 whole entry, looked up): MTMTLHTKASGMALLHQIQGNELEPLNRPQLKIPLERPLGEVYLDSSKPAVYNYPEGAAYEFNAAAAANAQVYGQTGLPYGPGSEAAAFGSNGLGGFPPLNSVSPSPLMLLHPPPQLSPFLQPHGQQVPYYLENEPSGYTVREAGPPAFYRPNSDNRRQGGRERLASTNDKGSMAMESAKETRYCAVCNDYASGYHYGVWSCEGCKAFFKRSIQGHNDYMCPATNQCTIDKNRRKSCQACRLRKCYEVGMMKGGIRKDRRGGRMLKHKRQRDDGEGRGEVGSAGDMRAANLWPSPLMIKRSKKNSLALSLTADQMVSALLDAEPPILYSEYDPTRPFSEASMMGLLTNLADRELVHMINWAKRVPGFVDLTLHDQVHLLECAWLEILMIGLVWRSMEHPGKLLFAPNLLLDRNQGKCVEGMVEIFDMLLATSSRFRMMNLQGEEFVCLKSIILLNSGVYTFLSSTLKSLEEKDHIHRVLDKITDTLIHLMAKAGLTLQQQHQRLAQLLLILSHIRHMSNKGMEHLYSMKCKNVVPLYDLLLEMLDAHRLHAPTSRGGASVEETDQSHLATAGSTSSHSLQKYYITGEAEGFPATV
# Experiment: qHTS assay to identify small molecule agonists of the estrogen receptor alpha (ER-alpha) signaling pathway in the presence of an antagonist (AID 1259383); note: nearly all actives have a fitted effect of over 15% in size; for activation: top concentration of the series differs between compounds
# Settings: VM7Luc4E2 cells, ERE-luciferase, +ICI-182,780, 22 h; series mostly up to 92.4 µM
# Description: National Center for Advancing Translational Sciences [NCATS] NIH Chemical Genomics Center [NCGC] U.S. Environmental Protection Agency [EPA] National Institutes of Environmental Health Sciences [NIEHS] National Toxicology Program [NTP] Assay overview: Estrogen receptor (ER), a member of nuclear hormone receptor plays an important role in development, metabolic homeostasis and reproduction. Two subtypes of ER, ER-alpha and ER-beta, have similar expression patterns with some uniqueness in both types. Endocrine disrupting chemicals (EDCs) and their interactions with steroid hormone receptors like ER causes disruption of normal endocrine function. Therefore, it is important to understand the effect of environmental chemicals in ER signaling pathway. For identifying ER agonists, VM7Luc4E2 cell line has been used in the current assay. VM7Luc4E2 cell line (provided by Denison MS, University of California) endogenously expresses full-length ER-alpha and is stably transfected with a plasmid containing four estrogen responsive elements (ERE) upstream of a luciferase reporter gene. This current screening for measuring luciferase reporter gene activity using VM7Luc4E2 cells against Tox21 10K library collection is a confirmation study on agonist mode screening in presence of ER-antagonist (ICI-182,780) at 10.0nM final concentration.
# Assay Protocol Summary: VM7Luc4E2 cells were cultured in phenol red free assay medium containing 10% charcoal stripped FBS for 5 days prior to the assay. The cells were dispensed at 4,000 cells in 4uL of assay medium per well into white wall/solid-bottom 1536-well plates (Corning Life Sciences, Corning, NY) using a Multidrop Combi (Thermo Fisher Scientific Inc., Waltham, MA) dispenser. After the assay plates were incubated at 37C and 5% CO2 for 24hr, 1uL of 10.0nM (final concentration) ICI-182,780 or assay buffer was added using two separate tips of Flying Reagent Dispenser (FRD, Aurora Discovery, San Diego, CA). Then 23nL of compounds dissolved in DMSO at 15 concentrations and positive controls or DMSO only was transferred to the assay plates by a Pintool station (Wako, San Diego, CA). The assay plates were incubated at 37C and 5% CO2 for 22hr. For luciferase read, 4uL/well ONE-Glo reagent (Promega Corporation, Madison, WI) was added to each well using FRD and after 30min incubation at room temperature, luminescence signal was measured on ViewLux plate reader (PerkinElmer, Shelton, CT).
# Potency is the fitted concentration of half-maximal effect.
Compound,Potency,activation
Nc1ccc(Cl)cc1Cl,inactive,–
CC(C)OC(=O)C(C)(C)Oc1ccc(C(=O)c2ccc(Cl)cc2)cc1,inactive,–
CCCc1c(OCCCCc2nn[nH]n2)ccc(C(C)=O)c1O,inactive,–
O=C(Nc1ccc([N+](=O)[O-])cc1Cl)c1cc(Cl)ccc1O,77 nM (active),-10.6% [at 19 µM]
CC(C(=O)O)c1cccc(C(=O)c2ccccc2)c1 (stereo not given),inactive,–
CN1C(C(=O)Nc2ccccn2)=C(O)c2ccccc2S1(=O)=O,inactive,–
CC1=CCC(C(C)(C)O)CC1 (stereo not given),inactive,–
COC(=O)CCC(=O)OC,inactive,–
CCC(C)CO (stereo not given),inactive,–
C#C[C@]1(O)CC[C@H]2[C@@H]3CCc4cc(OC)ccc4[C@H]3CC[C@@]21C,137 nM (active) and 211 nM (active),–
O=C(COc1ccc(Cl)cc1)N1CCN(Cc2ccc3c(c2)OCO3)CC1,inactive,–
Nc1ccc(Nc2ccccc2)cc1,inactive,–
CN(C)CCC=C1c2ccccc2CCc2ccccc21,inactive,–
Cc1ccc(C)c(O)c1C,inactive,–
CC(CCC(=O)O)(c1ccc(O)cc1)c1ccc(O)cc1,inactive,–
C[C@]12CC[C@H]3[C@@H](CCC4=CC(=O)CC[C@@]43C)[C@@H]1CC[C@@H]2C(=O)CO,inactive,–
C[C@]12CCC(=O)C=C1CC[C@@H]1[C@@H]2C(=O)C[C@@]2(C)[C@H]1CC[C@]2(O)C(=O)CO,inactive,–
Cc1cccc([N+](=O)[O-])c1C,inactive,–
C#C[C@]1(O)CC[C@H]2[C@@H]3CCC4=Cc5oncc5C[C@]4(C)[C@H]3CC[C@@]21C,inactive,–
Cc1cccc(C(=O)O)c1,inactive,–

Compound,Potency,activation
Oc1ccc(O)cc1,inactive,–
O=C(O)c1ccccc1Nc1cccc(C(F)(F)F)c1,inactive,–
CCCCC(CC)COC(=O)c1ccc(N(C)C)cc1 (stereo not given),inactive,–
OC(CCl)CCl,inactive,–
COc1cccc2c1C(=O)c1c(O)c3c(c(O)c1C2=O)C[C@@](O)(C(=O)CO)C[C@@H]3O[C@H]1C[C@H](N)[C@H](O)[C@H](C)O1,inactive,–
COC(C)COC(C)COC(C)CO (stereo not given),inactive,–
O=S(=O)(O)c1ccc(O)cc1,inactive,–
O=C(Nc1ccc(Cl)cc1)Nc1ccc(Cl)c(Cl)c1,inactive,–
Nc1ncnc2nc[nH]c12,inactive,–
Cc1cccc(N(C)C(=S)Oc2ccc3ccccc3c2)c1,inactive,–
c1cc(N(CC2CO2)CC2CO2)ccc1OCC1CO1 (stereo not given),inactive,–
Cc1c(C(N)=O)cc([N+](=O)[O-])cc1[N+](=O)[O-],inactive,–
CCCCCCCCCCCO,inactive,–
CC1=CC2C3CC(C=C3C)C2C1 (stereo not given),inactive,–
O=Cc1ccccc1O,inactive,–
CCCCOCCOCCOCCO,inactive,–
CCCCc1oc2ccccc2c1C(=O)c1cc(I)c(OCCN(CC)CC)c(I)c1,inactive,–
CCCCNS(=O)(=O)c1ccccc1,inactive,–
CCCCOCCOCCO,inactive,–
